Measurements published in PubChem BioAssay (NCATS).
Results filed as inconclusive are left out. Unmarked numbers belong to inactive results. The source made the active and inactive calls. Calls come from the whole dose curve; as a rule, active = well fitted cell-killing curve with a large enough effect; inconclusive = small, poorly fitted or top-dose-only effect, or effect the other way; inactive = flat fitted curve, though single readings scatter.

tested on: CAOV3; test: Primary qHTS to identify gynecologic anti-cancer compounds using libraries of approved drugs and bioactive compounds (AID 1345084); conditions: Gynecologic cancer cell panel viability, ATPlite luminescence, 48 h; series mostly up to 57.5 µM; activity change, negative = cytotoxicity: at the top concentration; note: nearly all actives have a fitted effect of over 55% in size
Text: National Center for Advancing Translational Sciences [NCATS] Assay Overview: Chemotherapeutic drug responses vary from cancer to cancer and from patient to patient. These variations could be caused by a number of factors including patient genomic background, tumor mutations, tumor heterogeneity, and aspects of drug treatment. Chemotherapeutic drug resistance is also a common issue and can lead to ineffective treatment and patient death. Here we have profiled the cell killing effects of thousands of compounds to characterize the responses in three gynecological cancers, identify cancer-selective compounds, and understand the diversity of responses to these compounds from pan-cancer suppressors to single cell line selective compounds. In this assay, we screened a 7,914 compound drug library that included approved drug and bioactive compounds in six ovarian, three cervical, and […] placental cancer cell lines using the ATPlite assay for cell viability. […] The cervical cancer cell lines included HeLa, Ca Ski, and C-33 A. The placental cancer cell lines included JEG-3. HEK 293T cells were used as the control cell line to determine the selectivity index. ATPlite is a luminescence based assay reliant on the conversion of a luciferase substrate to light in the presence of ATP. As a cytotoxic compound will suppress growth and decrease the number of cells, the concentration of ATP will decrease, and less light signal will be detected in the well.
Assay Protocol Summary: 1,000 cells in 4 uL of media were dispensed into white, solid bottom 1536-well plates using a Multidrop Combi (Thermo Scientific). The Assay plates were incubated for 16 hours at 37 C with 5% CO2 in assay plates, followed by the addition of 23 nL of DMSO or drug dissolved in DMSO. Each compound was assayed in five concentrations (0.092, 0.46, 2.3, 11.5, and 57.5 uM), using the automated Wako 1536 Pin Tool workstation and incubated at 37 C with 5% CO2 48 hours. 4 uL of ATPlite, the ATP monitoring reagent, was then added to the each well of the assay plates using the Multidrop Combi reagent dispenser followed by incubation for 15 minutes at room temperature. The resulting luminescence was measured using the ViewLux plate reader.
% is set by controls: 0 for no effect and ±100 for the full control effect; potency is the fitted concentration of half-maximal effect.

SMILES	activity change, negative = cytotoxicity	Potency
C[C@]12CC[C@@H](O)C[C@H]1CC[C@@H]1[C@@H]2CC[C@]2(C)C(=O)CC[C@@H]12	21.4%	–
COC1CC(O[C@H]2CC[C@]3(C=O)C4CC[C@]5(C)[C@@H](C6=CC(=O)OC6)CC[C@]5(O)[C@@H]4CC[C@]3(O)C2)OC(C)C1O[C@@H]1O[C@H](CO)[C@@H](O)[C@H](O)[C@H]1O (stereo not given in full)	–	0.501 µM (active)
C[C@@H]1C(=O)O[C@H]2[C@H](O)[C@@]34[C@@H]5OC(=O)[C@@]3(O[C@@H]3OC(=O)[C@@H](O)[C@@]34[C@H](C(C)(C)C)[C@H]5O)[C@@]12O	3.26% [at 25.3 µM]	–
CCCN1CCO[C@H]2c3cc(O)ccc3OC[C@@H]21	9.04%	–
COC1C(O)C(OC2CCC3(C=O)C(CCC4C3CCC3(C)C(C5=CC(=O)OC5)CCC43O)C2)OC(C)C1OC1OC(CO)C(O)C(O)C1O (stereo not given)	–	2 µM (active)
C[C@H]1O[C@@H](O[C@H]2C[C@@H](O)[C@]3(CO)C4C(CC[C@]3(O)C2)[C@@]2(O)CC[C@H](C3=CC(=O)OC3)[C@@]2(C)C[C@H]4O)[C@@H](O)[C@@H](O)[C@H]1O (stereo not given in full)	–	0.562 µM (active)
COCC1OC(=O)c2coc3c2C1(C)C1=C(C3=O)C2CCC(=O)C2(C)CC1O (stereo not given)	7.87% [at 38.5 µM]	–
C/C=C(\C)C(=O)OC1CC2C(C)(C)OC(=O)CC(OC(C)=O)C2(C)C2CC(OC(=O)C(C)C)C3(C)C(c4ccoc4)CC4OC43C12C (stereo not given)	0.152% [at 25.3 µM]	–
CN1C(=O)N(c2ccc(C#N)c(C(F)(F)F)c2)C(=O)[C@]1(CO)c1ccccc1	2.77%	–
C=CC(C)(C)c1[nH]c2cccc3c2c1C[C@@H]1[C@@H]3[C@@H](OC(C)=O)[C@H](C)CN1C	7.95% [at 38.5 µM]	–
O=C(O)c1ccnc2cc(C(OCCN3CCCCC3)c3ccccc3Cl)[nH]c12 (stereo not given)	-0.446%	–
CN1[C@H]2C[C@H](OC(=O)[C@H](CO)c3ccccc3)C[C@@H]1[C@@H](O)C2	2.89%	–
C[C@@]1(C(=O)O)CC[C@]2(C)CC[C@]3(C)C4=CC(=O)c5cc(O)c(O)cc5[C@]4(C)CC[C@@]3(C)[C@@H]2C1	8.77% [at 25.3 µM]	–
CC1=CC2/C=C(\C)CCC(O)C3OC(C)(C)OC3CC(=O)OC23C(=O)NC(CC(C)C)C3C1C (stereo not given)	-11.1% [at 25.3 µM]	–
CCCCCOc1cc2c(cc1-c1cc(/C=C/C(=O)O)ccc1O)C(C)(C)CCC2(C)C	25.8%	–
COC(=O)[C@@]12C(=O)C(C)C(=O)[C@]1(C)C(C)=C[C@H]1[C@]3(C=O)CC[C@H](OC(C)=O)C(C)(C)[C@H]3CC[C@@]12C (stereo not given in full)	-4.64% [at 25.3 µM]	–
O=C(N1CCOCC1)N1CCN(c2ccc(Cl)cc2)CC1	22%	–
CCN1C[C@]2(COC)[C@H](O)C[C@H](OC)[C@]34[C@@H]5C[C@]6(O)[C@H](OC(=O)c7ccccc7)[C@@H]5[C@@](O)([C@H]([C@H](OC)[C@H]23)[C@@H]14)[C@@H](O)[C@@H]6OC	9.73% [at 38.5 µM]	–
Cc1cc(C(=O)CN2CCCC2)c(C)n1-c1ccc(F)cc1	–	inactive
CC(N)Cc1c[nH]c2ccccc12 (stereo not given)	5.1%	–

SMILES	activity change, negative = cytotoxicity	Potency
CN1C(=O)c2ccccc2NC(=O)[C@]12O[C@@H]2c1ccccc1	-4.47%	–
CC(C)[C@@H](CN1CC[C@@](C)(c2cccc(O)c2)[C@@H](C)C1)NC(=O)[C@H]1Cc2ccc(O)cc2CN1	-22.5%	–
CC(C)(O)[C@H]1O[C@H]2CC[C@@]3(C)[C@@](O)(CC[C@H]4Cc5c([nH]c6ccccc56)[C@@]43C)C2=CC1=O	22.3% [at 25.3 µM]	–
COC(=O)N1CCN(C(=O)Cc2ccc(Cl)c(Cl)c2)[C@@H](CN2CCCC2)C1	19.3%	–
C[C@@]12C[C@@H](c3ccoc3)OC(=O)C1CC[C@]1(C)[C@H]2[C@H]2C=C[C@]1(O)C(=O)O2 (stereo not given in full)	17.4% [at 38.5 µM]	–
C/C=C(\C)C(=O)OC1CC2C(CC=C3CC(OC4CC(OC)C(OC5CC(OC)C(OC6OC(C)C(OC7OC(CO)C(O)C(O)C7O)C(OC)C6O)C(C)O5)C(C)O4)CCC32C)C2(O)CCC(C(C)=O)C12C (stereo not given)	5.78% [at 11.6 µM]	–
CC[C@H]1CN2CC[C@H]1C[C@H]2[C@H](O)c1ccnc2ccc(OC)cc12	3.19% [at 38.5 µM]	–
CC[C@H]1CN2CC[C@H]1C[C@@H]2[C@@H](O)c1ccnc2ccc(OC)cc12	2.21% [at 38.5 µM]	–
CCc1c(C(=O)C(N)=O)c2c(OCC(=O)OC)cccc2n1Cc1ccccc1	23.1%	–
COc1c(C(C)C)cc2c(c1O)[C@@]1(C(=O)O)CCCC(C)(C)C1CC2 (stereo not given in full)	-0.952% [at 38.5 µM]	–
C/C=C(\C)C(=O)O[C@H]1[C@H](OC(C)=O)[C@]2(CO)[C@H](O)[C@H](O)[C@]3(C)C(=CCC4[C@@]5(C)CC[C@H](O[C@@H]6O[C@H](C(=O)O)[C@@H](O)[C@H](O[C@@H]7OC[C@H](O)[C@H](O[C@@H]8OC[C@H](O)[C@H](O)[C@H]8O)[C@H]7O)[C@H]6O[C@@H]6O[C@H](CO)[C@@H](O)[C@H](O)[C@H]6O)C(C)(C)C5CC[C@]43C)[C@@H]2CC1(C)C (stereo not given in full)	0.059% [at 6.55 µM]	–
COC1=CC(=O)O[C@@H](/C=C/c2ccccc2)C1	-6.79%	–
CCN1CC2(COC)C3[C@@H](OC)C4C1C3(C1C[C@]3(O)[C@H](OC(=O)c5ccccc5)C1[C@]4(OC(C)=O)[C@@H](O)[C@@H]3OC)[C@H](OC)C[C@H]2O (stereo not given in full)	8.98%	–
C=C[C@H]1[C@H](O[C@@H]2O[C@H](CO)[C@@H](O)[C@H](O)[C@H]2O)OC=C2C(=O)OCC[C@H]21	-4.95% [at 38.5 µM]	–
Clc1ccc(N2C[C@H]3CC[C@@H](C2)N3)nn1	29.4%	–
CN1[C@@H]2CC[C@H]1CC(OC(=O)C1C=Nc3ccccc31)C2 (stereo not given in full)	5.69%	–
C=C[C@H]1CN2CC[C@H]1C[C@@H]2[C@@H](O)c1ccnc2ccccc12	-3.08%	–
C[C@@](O)(COc1ccc(C#N)cc1)C(=O)Nc1ccc(C#N)c(C(F)(F)F)c1	11.8%	–
CCOc1ccccc1-n1c(C(C)N2CCN(C(=O)COc3ccc(Cl)cc3)CC2)nc2ccccc2c1=O (stereo not given)	-1.79%	–
COC(=O)C1(C)CCC(O)C2(C)c3cc(O)c(C(C)C)cc3C(O)C(OC(C)=O)C12 (stereo not given)	1.91% [at 25.3 µM]	–
